Here are results for 25 compounds from PubChem BioAssay AID1706 (The Scripps Research Institute Molecular Screening Center, 2009).

For orientation: inhibition means the relative decrease from the control value, in per cent.

The campaign covered roughly 290,000 compounds. About 400 (0.14%) were called active. Rule as the data show it: active = inhibition above about 12%; inactive = the rest. This excerpt belongs to a sample that is enriched for actives.

This assay concerns the target Replicase polyprotein 1ab (Severe acute respiratory syndrome coronavirus) (UniProt P0C6X7). Description: SARS-CoV 3CLpro protease inhibitors, primary screen, biochemical, quenched FRET (AID 1706). To be noted: recombinant SARS-CoV 3CLpro, quenched FRET peptide cleavage; at 6 µM; active compounds read high.
In the case of `CC(C)(C)C(=O)NC1CC2CCCC(C1)N2C(=O)Nc1ccccc1F` (stereo not given), the inhibition was -4.3% (inactive). The value for `CC(C)NC(=O)COCc1cc(-c2ccc3c(c2)OCO3)on1` was 3.95% (inactive). The value for `CC(C)Nc1ccc(-n2nc3ccccc3[n+]2[O-])cc1` was -2.9% (inactive); that for `Cc1ccc(OCC(=O)Nc2cccc3c2CCCC3)cc1C` was -0.37% (inactive); that for `COc1cc2c(cc1OC)CN(C(=O)c1cc(=O)c3ccccc3o1)CC2` was -3.13% (inactive). As to `COc1cccc(Cn2cc(/C=N/NC(=O)c3cc(O)cc(O)c3)c3ccccc32)c1`, the inhibition was 6.16% (inactive). For `COc1cccc(NC(=O)CN2CCN(CC(=O)Nc3ccccc3Cl)CC2)c1`, the inhibition is -3.69% (inactive). The value for `O=C(NC1CCCC1)C(c1ccco1)N(C(=O)c1ccco1)c1ccc(F)cc1` (stereo not given) was -3.74% (inactive); that for `CS(=O)(=O)N(Cc1ccccc1Cl)c1ccc(C(=O)NCc2cccnc2)cc1` was 1.33% (inactive); that for `COc1cccc(C(=O)NC(=O)Nc2nc(C)cc(C(F)(F)F)n2)c1` was -0.93% (inactive).

As for `Cc1nn(C)c(C)c1C(C)NC(=O)c1ccc(OC2CCN(Cc3ccccn3)CC2)cc1` (stereo not given), the inhibition is 3.56% (inactive). As to `COc1cccc(CNC(=O)CN(C)S(=O)(=O)c2ccc3c(c2)c(=O)n(C)c(=O)n3C)c1`, the inhibition was 0.08% (inactive). `Oc1ccc2ccc3cccc[n+]3c2c1`: the inhibition is 3.63% (inactive). As to `O=C(COC(=O)c1cc(=O)[nH]c2ccccc12)Nc1nc(-c2cccc(Br)c2)cs1`, the inhibition was 2.23% (inactive). The value for `COC(=O)COc1cccc2c(=O)n(CC(=O)NCc3ccccc3)ccc12` was 12.8% (active); that for `Cn1nc(-c2ccc(N3CCOCC3)c(NC(=O)c3ccccc3)c2)c2ccccc2c1=O` was -4% (inactive). The figure for `O=C(NCc1cccc(C(F)(F)F)c1)c1cccc(S(=O)(=O)N2CCN(Cc3ccccc3)CC2)c1` is 1.65% (inactive); for `O=C(Nc1cccc(NC(=O)c2ccccc2[N+](=O)[O-])c1)c1ccccc1Cl` it is 0.79% (inactive). The figure for `O=C(NCc1ccc(F)cc1)C1CCN(C(=O)Nc2ccc(F)cc2)CC1` is 5.05% (inactive); for `COc1ccccc1C(=O)NCc1nnc(SC(C)C(=O)Nc2nccs2)n1C` (stereo not given) it is 1.41% (inactive). As to `COCCNC(=O)C(c1ccc(C)o1)N(Cc1ccccc1)C(=O)Cn1nnc2ccccc21` (stereo not given), the inhibition is 0.75% (inactive). The figure for `CCOC(=O)c1ccc(-n2c(CCC(=O)O)ccc2-c2ccccc2)cc1` is 3.33% (inactive). The figure for `CCN1CCN(C(=O)C2CCCN(S(=O)(=O)c3ccc(OC)c(OC)c3)C2)CC1` (stereo not given) is -7.47% (inactive); for `O=C(Cc1ccc(Br)cc1)NCCN1CCOCC1` it is -3.15% (inactive); for `O=C(CCc1nnc2ccc(NCc3ccccc3Cl)nn12)NCC1CCN(C2CCCC2)C1` (stereo not given) it is 2.8% (inactive).
